From PubChem BioAssay
A selection: hits, their analogues and other compounds. The true share with any hit is near 5.1%.
ROMK primary: ROMK potassium channel modulators, primary screen, cell-based, thallium flux, MLSMR library | B-score at 10 µM | AID 1918, 2009 | Tet-inducible ROMK, thallium flux fluorescence; actives lie on both sides | ATP-sensitive inward rectifier potassium channel 1 (Homo sapiens), P48048 | hit rate 2% among 130,000;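 active = signal ratio slope over the read window, or its plate-corrected B-score, at least 3 SD from the plate mean, either direction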;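 also: B-score of the F/F0 ratio slope over 7 to 12 s after thallium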
S1P4 antag: S1P4 receptor antagonists, primary screen, cell-based | Sphingosine 1-phosphate receptor 4 (Homo sapiens), O95977 | S1P4-expressing cells, antagonist mode, reporter read-out | inhibition, % at 4.98 µM | hit rate 0.26% among 220,000 | AID 1510, 2009; in the data active = inhibition above about 29%;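 also: 0% = wells stimulated with agonist and 100% = vehicle wells without agonist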
RAM inhibit: inhibitors of the yeast RAM network, primary screen, dse1pr::URA3 reporter, 5-FOA selection; S. cerevisiae dse1pr::URA3 reporter, 5-FOA growth OD615, 2 d; analog-sensitive cbk1-as2 kinase mutant strain; inhibition, % at 50 µM; hit rate 1.8% among 190,000; AID 868, 2007;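 active = inhibition above a set limit, 3 SD over mean compound inhibition, cut at about 8.4% in these data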;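 also: 0% = DMSO-only wells with no growth and 100% = 10 µM 1-NA-PP1 full growth; inhibition rescues growth on 5-FOA so higher OD means more RAM inhibition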
S1P4 agonist: S1P4 receptor agonists, primary screen, cell-based; activation, % at 4.98 µM; AID 1509, 2009; hit rate 0.35% among 220,000; S1P4-expressing cell line, agonist reporter assay; Sphingosine 1-phosphate receptor 4 (Homo sapiens), O95977; in the data active = activation above about 11%;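 also: 0% = DMSO vehicle and 100% = reference agonist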
S1P3 antagonist: S1P3 receptor antagonists, primary screen, cell-based; Sphingosine 1-phosphate receptor 3 (Homo sapiens), Q99500; hit rate 0.27% among 170,000; AID 485, 2006; inhibition, % at 4.98 µM; CHO S1P3 NFAT-BLA reporter, FRET fluorescence, antagonist mode;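 active = inhibition above the plate cutoff, the mean inhibition of test wells on that plate plus 3 SD, cut at about 28% in these data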;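 also: cells challenged with S1P at its EC80 of 0.8 µM; blue over green emission ratio from cleaved BLA substrate after 4 h stimulation; 0% = S1P-stimulated wells and 100% = unstimulated DMSO-only wells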
Cl transport mod: KCC2 cotransporter modulators, thallium flux, primary screen, cell-based, HEK293 KCC2, FluoZin-2 fluorescence, MLSMR; B-score of Tl+ flux slope (higher = more flux/activation; lower = inhibition) at 10 µM; KCC2 cells, thallium flux FluoZin-2 fluorescence; hit rate 2.2% among 190,000;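 active = thallium flux slope and its plate-corrected score both differing from the plate sample mean at a set confidence after two filtering rounds, in either direction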;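 also: slope of fluorescence scaled to starting intensity during 10 to 20 s after thallium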
S1P4 antag cf: S1P4 receptor antagonists, human, confirmation, cell-based | shares compounds with S1P4 antag | S1P4-expressing cell line, antagonist mode, reporter read-out | inhibition, % at 4.98 µM | hit rate 71% among 520; in the data active = inhibition above about 30%
S1P1 antag: S1P1 receptor antagonists, human, counter-screen for S1P4 antagonist project, cell-based; shares compounds with S1P4 antag; cell-based S1P1 antagonist counterscreen, inhibition; inhibition, % at 4.98 µM; hit rate 37% among 520; AID 1564, 2009; in the data active = inhibition above about 40%;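 also: receptor stimulated with S1P near its EC80; 0% = agonist stimulated wells and 100% = vehicle only wells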
Target sequence (P21453 whole entry, looked up): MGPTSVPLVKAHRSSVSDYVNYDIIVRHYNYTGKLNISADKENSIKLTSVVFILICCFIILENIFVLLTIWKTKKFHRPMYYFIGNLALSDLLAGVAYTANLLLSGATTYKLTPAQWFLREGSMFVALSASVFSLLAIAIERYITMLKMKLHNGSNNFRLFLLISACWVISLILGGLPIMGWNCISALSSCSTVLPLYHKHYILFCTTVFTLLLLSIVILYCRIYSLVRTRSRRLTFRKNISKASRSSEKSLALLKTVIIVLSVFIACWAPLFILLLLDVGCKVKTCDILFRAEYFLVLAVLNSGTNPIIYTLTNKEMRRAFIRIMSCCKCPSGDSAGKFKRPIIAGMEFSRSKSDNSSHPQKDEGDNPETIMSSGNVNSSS
Starred values were filed as active, the others as inactive; · = no result given.

SMILES	ROMK primary	S1P4 antag	RAM inhibit	S1P4 agonist	S1P3 antagonist	Cl transport mod	S1P4 antag cf	S1P1 antag
O=c1c(Cl)c(Cl)cnn1-c1ccccc1	·	101*	3	2	9	-0.79	122*	72*
CCn1c(=S)[nH]c2ccccc21	·	-39	0	0	·	-0.88	·	·
COC(=O)c1ccc2c(c1)C(C)(C)C(/C=C/c1ccccc1O)=[N+]2C	·	37*	0	-1	·	-1.3	116*	82*
O=C(CCCc1nc2ccccc2s1)Nc1ccc(N2CCOCC2)cc1	-0.41	-3	1	-1	-16	0.88	·	·
O=C(OCn1ncc(Br)c(Br)c1=O)c1ccc(F)cc1	-3.5*	78*	-1	-2	·	-4.7*	117*	47*
CCN(CC)C(=O)CN(C#N)c1nc(Cl)nc(N(C)C)n1	·	42*	0	-2	-16	-0.059	50*	39
N#Cc1nccnc1S(=O)(=O)c1cccs1	·	41*	·	0	4	·	97*	56*
O=c1/c(=C\c2cccc(O)c2)sc2nc(-c3ccccc3)c(-c3ccccc3)n12	·	-12	·	1	4	0.32	·	·
Cc1ccccc1NC(=S)NCCSc1ccc(Cl)cc1	-1.7	-7	1	0	16	-1.1	·	·
CCOC(=O)COc1ccc(C(=O)Nc2cccc(Cl)c2C)cc1	-0.29	33*	2	1	-1	-1.4	1	-3
c1coc(CNc2nc(-c3cccs3)cs2)c1	0.58	17	5	0	4	0.36	·	·
O=c1c(Cl)c(Cl)cnn1Cc1nnc(-c2ccc(Cl)cc2)o1	-0.54	37*	4	-2	0	-0.95	68*	21
Cc1ccc(NC(=O)CS(=O)CC(=O)Nc2ccc(N3CCOCC3)cc2)cc1Cl (stereo not given)	0.029	30*	3	0	-39	0.9	4	-4
Cc1ccc(NC2=NCC(=O)N2C2CCCC2)c(C)c1	-0.17	-19	1	0	·	-2.4	·	·
O=C(OCn1ncc(Br)c(Br)c1=O)c1ccccc1Cl	-2.1	48*	2	-1	·	·	115*	29
COCCCNC(=O)/C=C1\Sc2ccccc2N(Cc2ccccc2F)C1=O	-0.6	66*	3	0	-11	-2.2	0	13
O=c1c(Cl)c(Cl)cnn1Cc1ccccc1Cl	-3.1	46*	2	1	4	-2.4	115*	58*
Cc1ccc(-c2nc(CS(=O)CC(=O)NC3CCC(C)CC3)c(C)o2)cc1 (stereo not given)	·	78*	1	1	19	·	12	34
CNS(=O)(=O)c1c(C)cc(C)c(N(C)S(=O)(=O)c2ccccc2)c1C	0.57	-1	2	-1	1	0.26	·	·
COc1ccc(-c2cc(C#N)nc(Cl)n2)cc1	-1.8	57*	·	-2	-7	-2.1	97*	28
COC(=O)c1cn(Nc2ncc(C(F)(F)F)cc2Cl)c(=O)c2ccccc12	-1.2	38*	3	1	·	-0.32	31*	-3
Cc1ccc2oc(=O)n(CC(=O)OCCC(C)C)c2c1	0.17	4	·	1	20	-0.8	·	·
COc1cccc(C(=O)N2N=C(c3ccccc3)CC2(O)C(F)(F)F)c1 (stereo not given)	-0.92	-18	3	1	-7	3.8	·	·
CSC1=NCCN1C(=O)c1ccc(S(=O)(=O)N2CCCC2)cc1	·	-4	0	-1	-9	0.029	·	·
Cc1ccccc1OCCN1C(=O)NC2(CCc3ccccc32)C1=O (stereo not given)	·	36*	3	0	-4	0.11	1	-11
SMILES	ROMK primary	S1P4 antag	RAM inhibit	S1P4 agonist	S1P3 antagonist	Cl transport mod	S1P4 antag cf	S1P1 antag
O=C(O)C1CCC(=O)N1C(=O)OCc1ccccc1 (stereo not given)	·	2	·	-1	-7	0.027	·	·
Cc1nn(C)c(C)c1N1C(=O)c2cccc3c(Br)ccc(c23)C1=O	·	44*	0	1	·	-1.3	89*	85*
O=C(CSc1ccc(-c2ccccc2)nn1)N1CCCCC1	2.1	-8	0	0	-12	-0.32	·	·
CCOC(=O)C(C)(C)N(Cc1ccc(C)cc1)S(=O)(=O)c1ccc(Cl)c([N+](=O)[O-])c1	·	43*	9.8*	-1	-15	-1.6	80*	1
Cn1cc(-c2cc(C(=O)O)on2)cn1	·	-12	·	2	-14	-0.57	·	·
S=C(Nc1ccc(Cl)cc1)c1sc(N2CCCCC2)nc1N1CCOCC1	-0.16	-8	2	1	5	-0.17	·	·
O=C(Nc1cc(S(=O)(=O)N2CCCCC2)ccc1N1CCCCC1)C1CC1	·	-5	·	0	-10	-1.3	·	·
O=C(/C=C/c1ccccc1)CC(O)(c1ccccc1)C(F)(F)C(F)F (stereo not given)	-0.36	58*	3	-3	·	0.099	106*	33
Cc1ccc(SCCC(=O)N2CCOCC2)cc1	·	29*	0	0	-1	0.76	7	6
O=C(Nc1nc2c(s1)CCCC2)c1cccnc1	0.58	-12	1	-1	-1	-0.2	·	·
N#Cc1c(-c2cccs2)cc(-c2cccs2)[nH]c1=O	-2.2	2	·	-2	-6	-0.87	·	·
CCCCn1nnc(NC(=O)c2ccc(-c3ccccc3[N+](=O)[O-])o2)n1	0.56	-7	2	-1	-6	-1.6	·	·
Cc1cc(NC(=O)NN2CCOCC2)nn1-c1c(Cl)cc(Cl)cc1Cl	·	10	·	1	6	0.17	·	·
Oc1[nH]c2ccc(Br)cc2c1N=NC(=S)N1CCOCC1	·	33*	·	-1	-3	·	102*	58*
CCSc1nc2ccccc2c(=O)n1-c1c(C)n(C)n(-c2ccccc2)c1=O	-0.28	-24	3	1	-24	-0.026	·	·
Cc1nc(N)sc1N=Nc1ccc(Br)cc1	·	6	-1	2	·	0.85	·	·
CN(C(=O)COC(=O)c1nc(Cl)c(Cl)c(Cl)c1Cl)C1CCS(=O)(=O)C1 (stereo not given)	0.029	40*	0	1	2	0.92	74*	9
CC(C)N1CCC2(CC1)N=C(c1ccc3c(c1)OCO3)CC(c1cc(Cl)ccc1O)N2 (stereo not given)	·	35*	0	0	10	-1.6	79*	23
